The source of these data is PubChem BioAssay (EPA / NIEHS).

Structures are written as SMILES. Results filed as inconclusive are left out. Where a structure was tested more than once in an assay, its records may differ in their call. The source made the active and inactive calls. The calls were made as follows: active = hit-call score of the fitted dose curve at least 0.9, where 1 is the maximum; inconclusive = response in the unintended direction; inactive = score below 0.9.

This assay is described as follows: Tanguay_ZF_120hpf_BRAI_legacy: (Legacy) Oregon State University Tanguay Lab 120 Hour Post-fertilization zebrafish Assay for Brain Malformation (AID 2283641). Here is the method: Tanguay_ZF_120hpf_legacy is a whole embryo, multiplexed endpoint assay using zebrafish larvae exposed for 120 hours post fertilization on a 96-well plate.Tanguay_ZF_120hpf_BRAI_legacy is one of one assay component(s) measured or calculated from the Tanguay_ZF_120hpf_legacy assay. It is designed to make measurements of zebrafish development as detected with brightfield microscopy of developing zebrafish embryos.Data from the assay component Tanguay_ZF_120hpf_BRAI_legacy was analyzed into 1 assay endpoints. This assay endpoint, Tanguay_ZF_120hpf_BRAI_legacy, was analyzed in the positive analysis fitting direction relative to DMSO as the negative control and baseline of activity. Using a type of morphology reporter, gain-of-signal activity can be used to understand changes in developmentals as they relate to the whole embryo. To generalize the intended target to other relatable targets, this assay endpoint is annotated to the zebrafish development intended target family, where the subfamily is brain morphogenesis.
Zebrafish husbandry: Tropical 5D wild-type adult zebrafish were housed in at an approximate density of 1000 per 100 gallon tank at the Sinnhuber Aquatic Research Laboratory, Oregon State University, Corvallis, OR. Each tank was kept at standard laboratory conditions of 28C on a 14-h light/10-h dark photoperiod in fish water consisting of reverse osmosis water supplemented with a commercially available salt (Instant Ocean). Spawning funnels were placed into the tanks the night prior, and embryos were collected and staged. […] Ten microliters of each row of dilution plate 2 was added to 2 exposure plates. The final DMSO concentration used was 0.64% (vol/vol). Thirty-two embryos were also exposed to 5uM trimethyltin chloride (positive control). Plates were sealed to prevent evaporation and foil covered to reduce light exposure and kept in a 28C incubator. Embryos were statically exposed until 120 hpf. At 24 hpf, embryos were assessed for photomotor response using a custom photomotor response analysis tool (PRAT) and for developmental toxicity endpoints (MO24: mortality at 24 hpf, DP: developmental progression, SM: spontaneous movement, and NC: notochord distortion). At 120 hpf, locomotor activity was measured using Viewpoint Zebralab and assessed for 18 endpoints. Zebrafish acquisition and analysis program (ZAAP), a custom program designed to inventory, acquire, and manage zebrafish data, was used to collect developmental endpoints as either present or absent (i.e., binary responses were recorded). If mortality occurred for an embryo (at either 24 or 120 hpf), the non-mortality endpoints were not measured.
For the molecule `CCN1CCC2(CC1)COc1cc3c(cc12)N(C(=O)c1ccc(-c2ccc(-c4nnc(C)o4)cc2C)cc1)CC3`, the molecule was called inactive.
Regarding `ClC1(Cl)C2(Cl)C3(Cl)C4(Cl)C(Cl)(Cl)C5(Cl)C3(Cl)C1(Cl)C5(Cl)C24Cl` (stereo not given), the molecule was called inactive.
Take `CC(C)(c1ccccc1)c1ccc(O)c(C(C)(C)c2ccccc2)c1`: the molecule was classed as inactive.
Still for that read-out and setting: as for `CC(=O)[O][Hg][c]1ccccc1`, the entry is “inactive”.
For `CCCCCCCCc1ccc(O)cc1`, the molecule was classed as inactive.
Turning to `Cc1ccccc1N`, the call was inactive.
Take `O=C(O)C(F)(F)C(F)(F)C(F)(F)C(F)(F)C(F)(F)C(F)(F)C(F)(F)C(F)(F)C(F)(F)C(F)(F)F`: the outcome was inactive.
Take `CC(C)(C)c1cc(O)ccc1O`: the molecule was classed as inactive.
The same measure, in the same setting: as for `O=C(O)C(Cl)(Cl)Cl`, the entry is “inactive”.
For `CCC(=O)C(CC(C)N(C)C)(c1ccccc1)c1ccccc1` (stereo not given), the result was inactive.
For `O=c1[nH]c(=O)[nH]c(=O)[nH]1`, the molecule was called inactive.
With `NC(=O)O`, the call was inactive.
On to `C=C(C)C(=O)[O][Sn]([CH2]CCC)([CH2]CCC)[CH2]CCC`, for which the molecule was called inactive.
As for `O=C1C2(Cl)C3(Cl)C4(Cl)C(Cl)(Cl)C5(Cl)C3(Cl)C1(Cl)C5(Cl)C24Cl` (stereo not given), the outcome was inactive.
`Oc1cccc2cccnc12`: the outcome was inactive.
`ClCC(Cl)CCl`: the call was inactive.
Regarding `O=C(O)C(F)(F)C(F)(F)C(F)(F)C(F)(F)C(F)(F)C(F)(F)F`, the outcome was inactive.
On to `CCOP(=S)(OCC)Oc1nc(Cl)c(Cl)cc1Cl`, for which the molecule was classed as inactive.
`O=C(Nc1ccc2[nH]ccc2c1)c1cc2cc(F)ccc2n1Cc1cccc(F)c1`: the outcome was inactive.
The AC50 is the midpoint of the concentration-response curve, whichever way the signal moves. For `COc1cc(-c2ccc(N)c(OC)c2)ccc1N`, the molecule was called inactive and the AC50 was 77.2 µM (active).
As to `Cn1sc(Cl)cc1=O`, the molecule was classed as inactive.
As to `C=CC(=O)OCCCCCC(C)C`, the result was inactive.
Regarding `O=[N+]([O-])c1ccc(O)c([N+](=O)[O-])c1`, the molecule was called inactive.
As to `C[C@@H]1C[C@@H]([C@H](O)CC2CC(=O)NC(=O)C2)C(=O)[C@@H](C)C1`, the molecule was classed as inactive.
The same measure, in the same setting: as for `CC12CC1(C)C(=O)N(c1cc(Cl)cc(Cl)c1)C2=O` (stereo not given), the entry is “inactive”.
On to `CN(C)N=O`, for which the call was inactive.
On the same count and under the same terms, as for `C[C@]12CCC(=O)C[C@@H]1CC[C@@H]1[C@@H]2CC[C@]2(C)[C@@H](O)CC[C@@H]12`, the entry is “inactive”; as for `CCOP(=S)(OCC)SCSP(=S)(OCC)OCC`, “inactive”.
The same measure, in the same setting: as for `CCC(C)(C)c1ccc(O)c(C(C)(C)CC)c1`, the entry is “inactive”.
